# Screening results as filed in PubChem.
# Shown are actives, neighbours in structure and some others; about 7.3% of the full set was active somewhere.
# AmpC detergent – AmpC beta-lactamase inhibition with detergent present | Potency, µM (top dose mostly 114 µM), most hits filed as inhibitors | 370,000 tested, 0.041% active | AmpC hydrolysis of nitrocefin, absorbance 480 nm, 0.01% Triton | P00811; further: nearly all actives have a fitted effect of over 25% in size
# Target sequence (P00811 whole entry, looked up): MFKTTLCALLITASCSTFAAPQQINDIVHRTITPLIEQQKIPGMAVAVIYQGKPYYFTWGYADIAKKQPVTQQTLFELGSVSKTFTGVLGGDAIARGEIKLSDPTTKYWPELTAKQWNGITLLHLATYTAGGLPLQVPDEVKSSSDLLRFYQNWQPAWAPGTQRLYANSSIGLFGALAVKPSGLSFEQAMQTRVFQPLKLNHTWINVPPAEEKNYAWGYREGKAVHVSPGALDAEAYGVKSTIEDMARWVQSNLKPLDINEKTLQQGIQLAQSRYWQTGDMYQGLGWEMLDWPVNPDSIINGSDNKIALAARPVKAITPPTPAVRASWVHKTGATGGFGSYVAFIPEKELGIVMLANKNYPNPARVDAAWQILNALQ
#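 AmpC (5.3 nM in the dispensed reagent) in 20 mM phosphate pH 7.0 with 0.01% (detergent screen) or 0.0001% Triton X-100 was preincubated with compounds for 15 min at room temperature. Nitrocefin was then added from an 800 uM solution, and hydrolysis was followed at 480 nm.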
# HCV inh – inhibitors of hepatitis C virus infection; 340,000 tested, 3.4% active; AID 651820; Huh7.5.1 HCVcc-Cre infection, luciferase reporter, 44 h; Potency, µM (top dose mostly 41.8 µM), most hits filed as inhibitors
#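 Whole-lifecycle infectious HCVcc-Cre system; cells 1,000/well, compound then virus (~0.5 moi) added 4 h after plating, 44 h culture. Luciferase read 15 sec following 15 min substrate incubation, room temp.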
# HCMV inh – human cytomegalovirus inhibition; 410,000 tested, 4.5% active; activity change, negative = inhibition, % at 57.5 µM; HFF cells, HCMV-luciferase reporter, 72 h; stronger effect = lower value; in the data active means activity change below about -60%; inconclusive means no clear call, values can overlap the other calls; inactive means above about -39%
#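 Human foreskin fibroblasts infected with luciferase-reporter HCMV at MOI 1 PFU/cell, compounds at two doses. Luciferase measured 72 h post infection; normalized to buffer-only basal and Salinomycin (10uM) controls.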
# FMDV antiviral – antivirals against foot and mouth disease virus. FMDV antiviral cell-based qHTS. Potency, µM (doses to about 57.9 µM), hits mostly inhibitors. 410,000 tested, 1.2% active; calls by dose curve; tested in HEK293T cells; further: read-out not given here; nearly all actives have a fitted effect of over 45% in size
# AmpC inh no detg – blocks E. coli AmpC beta-lactamase in detergent-free assay; P00811; AmpC nitrocefin hydrolysis, absorbance 480 nm, 0.0001% Triton; Potency, µM (series often up to 57.1 µM), hits mostly inhibitors; 330,000 tested, 0.52% active; further: nearly all actives have a fitted effect of over 20% in size
#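 20 mM phosphate pH 7.0 + 0.01% (detergent screen) or 0.0001% Triton X-100; 5.3 nM AmpC reagent; cpd preinc 15 min RT; nitrocefin (800 uM stock) to start; A480 q20 s × 4 min; Activity was normalised to no-enzyme and no-compound control wells.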
# A number is an active result; i = inactive; ? = inconclusive; nt = no result given. Unless noted, the call rests on the fitted dose curve; in most records, active means well fitted curve in the direction sought with a large enough effect; inconclusive means small, poorly fitted or top-dose-only effect, or another doubt; inactive means no such curve, though single readings can be large; an effect the other way counts as inactive or inconclusive.
SMILES,AmpC detergent,HCV inh,HCMV inh,FMDV antiviral,AmpC inh no detg
CCOC(=O)c1ccc(N=Nc2c(C)[nH]n(-c3ccccc3)c2=O)cc1,?,i,i,i,i
O=C(CN1C(=O)C(c2ccc(F)cc2)=NC12CCCC2)Nc1ccc(F)cc1,i,2.5µM,-78,?,i
O=C(c1[nH]ncc1-c1ccccc1)C1CO1 (stereo not drawn),i,i,i,i,i
CCOC(=O)[C@]12CCCC=C1N(Cc1ccccc1)C(=O)[C@H](CC(=O)N1CCN(C(=O)c3ccco3)CC1)C2,nt,nt,i,i,nt
COc1ccc(/C=C/C(=O)Nc2ccc3nc(N4CCC(C)CC4)cc(C)c3c2)cc1OC,i,nt,-88,i,nt
COc1ccccc1NC(=O)COn1nnc2ccc(S(=O)(=O)N3CCOCC3)cc21,i,?,-63,i,i
COc1cc(CN2CCOc3ccc(CN4CCC(O)(c5cccnc5)CC4)cc3C2)ccc1F,nt,nt,nt,i,nt
CC1=NN(C(C#N)c2ccc(F)cc2)C(c2ccccc2)C1 (stereo not drawn),i,i,i,i,i
O=C(/C=C/c1ccc2c(c1)OCO2)c1c(O)n(CCc2ccccc2)c(=O)[nH]c1=O,i,i,-84,13µM,i
O=C(Cc1ccc(Cl)cc1)NC1CC1,i,i,i,i,i
Cn1nnc2c[n+](CC(=O)c3ccc4ccccc4c3)cc(Br)c21,i,?,-96.7,?,i
CC(C)Cc1nc(SCc2cccnc2)c2c(=O)n(C)c(=O)n(C)c2n1,i,10µM,?,?,i
CC(=O)C1=C(O)CC(c2ccccc2)CC1=NCCc1c(C)[nH]c2ccc(C)cc12 (stereo not drawn),i,i,i,?,i
COc1ccccc1OCCNC(=O)c1c(-c2ccccc2Cl)noc1C,i,i,i,i,i
CC(C)CCn1cnc2c(sc3nc4c(cc32)CSC(C)(C)C4)c1=O,i,i,-74,i,i
CCN(CC)CCNC(=O)c1ccc2c(c1NCCO)C(=O)c1ccccc1C2=O,?,0.89µM,-109,i,i
C/C(=N\NC(=O)CCn1nnc2ccccc21)c1cccs1,?,i,i,i,i
Cc1ccc(-c2csc(N3CCC[C@@H]3C(=O)NCCn3c([C@H](C)N)nc4ccccc43)n2)cc1,nt,nt,i,nt,nt
COc1cc(O)c(C(C)=O)c(CC(=O)O)c1,i,3.16µM,i,i,i
COc1ccc(N2C(=O)CC(Sc3ncn[nH]3)C2=O)c(OC)c1 (stereo not drawn),?,16µM,-98,i,i
Cc1nnc(N2CCCC(C(=O)Nc3cc(F)ccc3F)C2)c2nn(-c3ccccc3)c(C)c12 (stereo not drawn),i,11µM,i,i,i
CCCCN(CC)C(=S)Nc1ccc2nc(N3CCN(C)CC3)cc(C)c2c1,i,?,-72.2,i,i
Nc1cc(S(=O)(=O)N2CCOCC2)ccc1Oc1cccc(Br)c1,i,5µM,-77,?,i
CC1(c2nnc(-c3ccccc3)o2)CC(c2ccc(F)cc2)=NO1 (stereo not drawn),i,i,i,i,i
O=C1/C(=C/C=C/c2ccco2)SC(=S)N1c1ccc(O)cc1,i,i,i,i,16µM
SMILES,AmpC detergent,HCV inh,HCMV inh,FMDV antiviral,AmpC inh no detg
COc1ccccc1CN(C)CC(=O)Nc1cccc(S(=O)(=O)N2CCCC2)c1,nt,?,i,i,i
Cc1cccc(C(=O)Oc2ccccc2C(=O)N2CCOCC2)c1,i,i,i,i,i
Cc1cccc(NC(=O)C2COc3ccccc3O2)n1 (stereo not drawn),i,i,i,i,i
CCOC(=O)N1CCN(S(=O)(=O)c2cc(Br)cc3c2N(C(=O)CC)CC3)CC1,i,i,i,i,i
COc1ccc(CN2CCCC(n3cc(C(=O)NC4CCCC4)nn3)C2)c2ccccc12 (stereo not drawn),nt,nt,nt,i,nt
CCN(CC)c1ccc(NC(=S)Nc2ccc(F)cc2)cc1,i,11µM,i,i,i
Cc1ccc(C2=NC(C(F)(F)F)(C(F)(F)F)c3c(n(-c4ccc(F)cc4)c(=O)[nH]c3=O)N2)cc1,i,?,i,?,i
Cc1occc1C(=O)N1CCN(S(=O)(=O)c2ccccc2)CC1,i,i,i,i,i
Cc1cc(Nc2ccc(Cl)cc2)nc(-c2ccccc2O)n1,?,11µM,i,i,i
